In PubChem BioAssay (NCATS) one finds Potency and activity (max response) data, which are given here for twelve compounds.

Where “and” joins values, the source holds several entries; their conditions need not be identical. Equal entries are not always repeated. Inconclusive results are not listed. Values without a mark were called inactive. Calls of active or inactive are those of the source. The call rests on the fitted dose curve; in most records, active means well fitted curve in the direction sought with a large enough effect; inconclusive means small, poorly fitted or top-dose-only effect, or another doubt; inactive means no such curve, though single readings can be large; an effect the other way counts as inactive or inconclusive.

The nature of assay [1]: Viability qHTS for spleen associated tyrosine kinase inhibitor (SYKi) naive MV4-11 cells (AID 1963823). Further: nearly all actives have a fitted effect of over 40% in size. The procedure, abridged: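 Luminescence from CellTiter-Glo, developed 10 min at room temperature, gave viability of MV4-11 cells never exposed to SYK inhibitor. Cells (500/well) had been incubated with compounds for 72 hr under standard culture conditions.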
(In general: Quantitative high-throughput screening tests each substance at several concentrations.)

The nature of assay [2]: Viability qHTS for spleen associated tyrosine kinase inhibitor (SYKi) drug resistant MV4-11 cells (AID 1963824). Further: nearly all actives have a fitted effect of over 35% in size. The procedure, abridged: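 SYK-inhibitor-resistant MV4-11 AML cells were seeded at 500 per well onto compound and cultured 72 hours (37 °C, 5% CO2). CellTiter-Glo was then added, and after 10 min at room temperature, luminescence gave viability.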
Assay [3] in a line: Quantitative highthroughput screen to assess conditional lethalithy of NOMO1 cells grown in RPMI1640 with untreated serum (RPMI+s) (AID 1963876). Further: nearly all actives have a fitted effect of over 35% in size.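 On Viability: 100% = DMSO wells and 0% = empty wells without cells.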 The procedure, abridged: (§1)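 Each medium arm—HPLM with 10% dialyzed FBS, or RPMI1640 with 5 mM glucose and 10% untreated or dialyzed FBS—was screened against an 11-point, 3-fold compound titration for 48 h at 37 °C, with CellTiter-Glo luminescence as endpoint.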

Assay [4] in a line: Quantitative highthroughput screen to assess conditional lethalithy of NOMO1 cells grown in RPMI1640 with dialyzed fetal bovine serum (RPMI+ds) (AID 1963877). Further: nearly all actives have a fitted effect of over 30% in size.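 On Viability: series mostly up to about 46 µM; 100% = DMSO control wells and 0% = empty wells.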 The procedure, abridged:
as §1

Assay [5] in a line: Quantitative highthroughput screen to assess conditional lethalithy of NOMO1 cells grown in Human Plasma-Like Medium with dialyzed fetal bovine serum (HPLM+ds) (AID 1963878). Further: nearly all actives have a fitted effect of over 35% in size.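 On Viability: 100% = DMSO wells and 0% = empty wells on each plate.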 The procedure, abridged:
as §1

Assay [6] can be described thus: Quantitative highthroughput screen to assess conditional lethalithy of P12 Ichikawa cells grown in Human Plasma-Like Medium with dialyzed fetal bovine serum (HPLM+ds) (AID 1963879). Further: nearly all actives have a fitted effect of over 35% in size. On Viability: series mostly up to about 46 µM. Particulars: Potency: viability. The procedure, abridged: as §1
Assay [7] in a line: Quantitative highthroughput screen to assess conditional lethalithy of P12 Ichikawa cells grown in RPMI1640 with dialyzed fetal bovine serum (RPMI+ds) (AID 1963880). Further: nearly all actives have a fitted effect of over 35% in size.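 On Viability: 100% = DMSO wells and 0% = empty wells on each plate.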 As to conditions: Potency: P12-Ichikawa viability. The procedure, abridged:
as §1

Assay [8] in a line: Quantitative highthroughput screen to assess conditional lethalithy of SEM cells grown in Human Plasma-Like Medium with dialyzed fetal bovine serum (HPLM+ds) (AID 1963882). Further: nearly all actives have a fitted effect of over 35% in size. On Viability: series mostly up to about 46 µM. The procedure, abridged:
as §1

The nature of assay [9]: Quantitative highthroughput screen to assess conditional lethalithy of SEM cells grown in RPMI1640 with unreated serum (RPMI+s) (AID 1963883). Further: nearly all actives have a fitted effect of over 35% in size.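 On Viability: 100% = DMSO wells and 0% = empty wells without cells.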 The procedure, abridged:
as §1

Assay [10] in a line: Cellular viability qHTS for adrenocortical cancer (ACC) cell line SW-13 (AID 1963989). Further: nearly all actives have a fitted effect of over 65% in size.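 On activity (max response): cells grown in serum-free medium with ITS supplement; on the % scale 0 is the no-effect control and ±100 the full control effect.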 Particulars: SW-13 ACC cells viability, CellTiter-Glo, 48 h; activity (max response): stronger effect = lower value. The procedure, abridged: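 48 h treatment, SW-13 in ITS/DMEM serum-free; doses up to 46 uM; readout CellTiter-Glo luminescence; curve fit four-parameter logistic.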
Assay [11] is described as follows: Cellular viability qHTS for adrenocortical cancer (ACC) cell line NCI-H295R (AID 1963990). Further: nearly all actives have a fitted effect of over 60% in size. The procedure, abridged:
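Compound titrations (up to 46 uM final) are applied to NCI-H295R cultures for 48 h at 37C. Viable cell number is estimated by CellTiter-Glo signal, normalised to DMSO and doxorubicin controls.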

The nature of assay [12]: Quantitative highthroughput screen to assess conditional lethalithy of P12 Ichikawa cells grown in RPMI1640 with untreated serum (RPMI+s) (AID 1963881). Further: nearly all actives have a fitted effect of over 35% in size.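 On Viability: series mostly up to about 46 µM; 100% = DMSO wells and 0% = empty wells without cells.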 Particulars: Potency: viability. The procedure, abridged: as §1
The nature of assay [13]: Quantitative highthroughput screen to assess conditional lethalithy of SEM cells grown in RPMI1640 with dialyzed fetal bovine serum (RPMI+ds) (AID 1963884). Further: nearly all actives have a fitted effect of over 35% in size.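 On Viability: series mostly up to about 46 µM; 100% = DMSO control wells and 0% = empty wells without cells.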 The procedure, abridged: as §1
Potency means the concentration at half of the fitted maximal effect.

With `COc1ccc(-c2ccc3ncc4c(c3c2)n(-c2ccc(N3CCNCC3)c(C(F)(F)F)c2)c(=O)n4C)cn1`, the Potency was 0.0263 µM (active) in [1]; 13 nM (active) and 16.4 nM (active) and 29.5 nM (active) in [2]; 526 nM (active) in [3]; 469 nM (active) in [4]; 148 nM (active) in assay [5]; 1050 nM (active) in assay [6]. For the same compound, the Potency is 187 nM (active) in assay [7]; 74.3 nM (active) in [8]; 20.9 nM (active) in [9]; 316 nM (active) in assay [10]; 126 nM (active) in assay [11].
Consider `O=C(Nc1cccc(Cl)c1)Nc1ncc(CCNc2ncnc3ccsc23)s1`, for which the Potency is 0.0206 µM (active) in [1]; 0.0326 µM (active) in assay [2]; 296 nM (active) in assay [3]; 332 nM (active) in assay [4]; 105 nM (active) in assay [5]; 372 nM (active) in assay [6]. Besides, the Potency in [12] was 418 nM (active); in assay [9] it was 209 nM (active); in assay [13], 209 nM (active); in assay [10] it was 28200 nM (active); in [11], 3550 nM (active).
Take `COc1cc(N2CCC(O)CC2)ccc1Nc1cc(Nc2ccccc2S(=O)(=O)C(C)C)c2cc[nH]c2n1`: the Potency in [1] is 16.4 µM (active) and 10.5 µM (active); in assay [2], 20.6 µM (active) and 14.8 µM (active). Besides, the Potency entry in [3], in [4], in assay [5], in [6], in assay [12] and in assay [11] was “inactive” each time. The activity (max response) in [10] was -1.42%.
With `COc1ccc2c(Oc3ccc(NC(=O)c4c(C)n(CC(C)(C)O)n(-c5ccccc5)c4=O)cc3F)ccnc2c1`, the Potency is 0.0934 µM (active) in [1], 0.148 µM (active) in assay [2], 18700 nM (active) in assay [4] and 3320 nM (active) in assay [9]. The Potency entry in assay [3], in assay [5], in assay [6] and in assay [7] was “inactive” in each case.
As for `CC(O)(C#Cc1ccc2c(c1)N(c1nc(N)ncc1Cl)CC2)c1nccs1` (configuration not stated), the Potency in [1] is 13 µM (active); in assay [2], 10.3 µM (active). The Potency result in assay [3], in assay [4], in [5], in assay [6] and in assay [13] was “inactive” in each case.
For the compound `COc1ccccc1OCCNCC(O)COc1cccc2[nH]c3ccccc3c12` (configuration not stated), the figures for the Potency in assay [1] and in [2] were 13.3 µM (active) and 11.9 µM (active), respectively. Besides, the Potency result in assay [3], in [4], in [5], in assay [7], in assay [12] and in assay [8] was “inactive” throughout. The Potency entry in assay [9] and in assay [13] was “inactive” throughout.
Consider `COc1cc(Nc2ncc(F)c(Nc3ccc4c(n3)N(COP(=O)(O)O)C(=O)C(C)(C)O4)n2)cc(OC)c1OC`, for which the Potency in assay [1] is 92 nM (active) and 259 nM (active) and 83.3 nM (active); in [2], 130 nM (active) and 461 nM (active) and 148 nM (active); in [10], 14100 nM (active); in [11], 15800 nM (active). The Potency result in assay [3], in assay [4], in assay [5], in assay [7] and in assay [12] was “inactive” each time.
In the case of `CNC(=O)c1nn(C)c2c1C(C)(C)Cc1cnc(Nc3ccc(N4CCN(C)CC4)cc3)nc1-2`, the Potency in assay [1] is 51.7 nM (active) and 74.2 nM (active); in assay [2], 82 nM (active) and 209 nM (active); in assay [3], 16600 nM (active); in assay [4], 14800 nM (active); in assay [5], 8330 nM (active); in assay [8], 264 nM (active). Moreover, the Potency in [9] is 372 nM (active); in assay [13], 418 nM (active); in [10], 5010 nM (active); in assay [11], 14100 nM (active).
Regarding `C[C@H]1COC2=C1C(=O)C(=O)c1c2ccc2c1CCCC2(C)C`, the Potency in assay [1] is 5.9 µM (active); in assay [2], 5.25 µM (active); in assay [9], 2350 nM (active); in assay [13] it was 13200 nM (active). Moreover, the Potency result in assay [3], in assay [4], in [5], in assay [7] and in assay [12] was “inactive” throughout. Also, the activity (max response) in assay [10] is -2.17%.
For `CCCc1nn(C)c2c(=O)[nH]c(-c3cc(S(=O)(=O)N4CCN(C)CC4)ccc3OCC)nc12`, the Potency entry in assay [1], in assay [3], in assay [4], in assay [5] and in assay [11] was “inactive” each time. The Potency in [2] is 18.6 µM (active). In [10], the activity (max response) is 1.97% and 1.26%.
Turning to `Cc1nccn1CC1CCc2c(c3ccccc3n2C)C1=O` (configuration not stated), the Potency result in assay [1], in assay [2], in [3], in assay [4], in assay [5] and in assay [7] was “inactive” in each case. Besides, the Potency entry in assay [12], in assay [8], in [9], in [13] and in assay [11] was “inactive” each time. Besides, the activity (max response) in assay [10] was -14.2%.
Turning to `Fc1ccc(CNc2ncnc3ccc(F)cc23)cc1`, the Potency in [1] was 2.06 µM (active); in assay [2] it was 1.84 µM (active); in assay [7], 11800 nM (active). Also, the Potency entry in assay [3], in assay [4], in [5], in assay [8] and in assay [9] was “inactive” throughout.
